Experimental data reported in patent US20130210151, “ENDONUCLEASE FOR GENOME EDITING” (University of Western Ontario, published 2013).

Target: TevN201-ZFE-6xHis (I-TevI 1-201 fused to ryA zinc finger) (synthetic (bacteriophage T4 I-TevI …))
Assay: cleavage_in_vitro; 10 mM MgCl2, 100 mM NaCl, pH 8.0, 37 C
Conditions: tags: C-terminal 6xHis; dsDNA, one strand shown
Method: Single time-point cleavage assays to determine the EC_{0.5max} of N201 Tev-ZFE were performed in buffer containing 20 mM Tris-HCl pH 8.0, 100 mM NaCl, 10 mM MgCl₂, 5% glycerol, 1 mM DTI and 10 nM pTZHS1.33. Reactions were incubated for 3 minutes at 37° C., stopped with 5 μl stop solution (100 mM EDTA, 40% glycerol, and bromophenol blue), and electrophoresed on a 1% agarose gel prior to staining with ethiduium bromide and analysis on an AlphaImager™3400 (Alpha Innotech). The EC_{0.5max} was determined by fitting the data to the equation
Cleavage assays were performed with wild type and mutant substrates and increasing concentrations of TevN201-ZFE to determine the amount of protein required for half-maximal cleavage (EC_{0.5max}). […] The greater substrate discrimination observed in the genetic assay likely reflects lower in vivo protein concentrations than those used for in vitro cleavage assays. […] Although the BmoN221-ZFE substrate specificity was not tested extensively, it was shown that the chimeric endonuclease cleaved the Bmo-ryA substrate plasmid, but not the target-less control plasmid.

Row | Sequence | binding signal
1 | CTAGACAACACTCAGTAGATGTTTTCTTGGGTCTACCGTCCCACGCCGCATG | ~4.7 fold higher EC0.5max vs TZ1.33
2 | CTAGAAAACACTCAGTAGATGTTTTCTTGGGTCTACCGTCCCACGCCGCATG | ~60 fold higher EC0.5max vs TZ1.33
